Results from ChEMBL document CHEMBL4513216, “Probing the Open Global Health Chemical Diversity Library for Multistage-Active Starting Points for Next-Generation Antimalarials” (ACS Infect Dis, 2020).
About 8,600 (12%) of roughly 69,000 compounds showed an effect of 50% or more. Shown is part of a subset that was picked to be rich in strong results.

System: Plasmodium berghei
Test: Screen against P. berghei liver stage (PbLuc), transformed with Luciferase, at 10uM
Assay type: functional, HepG2
Details: tested at 10 uM

| Structure (SMILES) | INHIBITION |
| --- | --- |
| Cc1csc(CN2CC[C@H]3C[C@@H](c4noc(C)n4)O[C@@H]3C2)n1 | 29% |
| CCS(=O)(=O)c1ccc(N2CCC(NC(C)=O)CC2)cc1 | 19.7% |
| Cc1ccc2c(n1)N(CCn1cccn1)CCN(CC1CC1)C2 | -6.3% |
| Cc1c[nH]nc1C1CCN(C(=O)C2CCOCC2)C1 (stereo not given) | 3.48% |
| Cn1cc(CN2CC[C@@H](NS(C)(=O)=O)[C@@H]2Cc2cccnc2)cn1 | 54.4% |
| CN(Cc1cn(-c2ccccc2)nn1)C1CCCN(c2cccnn2)C1 (stereo not given) | -9.76% |
| c1nc(N2CCCC(Cn3cncn3)C2)c2sccc2n1 (stereo not given) | 85.4% |
| CC1(c2[nH]ncc2C(N)=O)CCN(c2ncccn2)CC1 | 26.3% |
| COCC(=O)N1Cc2nccn2CC(Cn2ncccc2=O)C1 (stereo not given) | 19.4% |
| CCC1CN(C)c2ccccc2CN1C(=O)Nc1ccccc1OC (stereo not given) | 63.5% |
| COCc1nc2cc(NCc3nc(C)cs3)ccc2o1 | -17.6% |
| c1cc(CNCC2CNc3ccnn3C2)cc(N2CCOCC2)n1 (stereo not given) | 62.1% |
| c1ccc(-c2nccc(N3CCc4c(ncn4C4CC4)C3)n2)cc1 | 40.9% |
| CCN(C(=O)c1nc2c(s1)CCCN2S(C)(=O)=O)C(C)C | 4.68% |
| COc1nc2ccn(CCc3scnc3C)c(=O)c2cc1C#N | 45.7% |
| Cc1nc(NC(=O)CNC(=O)c2c(F)cccc2Cl)n[nH]1 | -8.69% |
| CC(=O)N1CCN(C(C)C)CC(COc2ccccc2)C1 (stereo not given) | -6.92% |
| Cc1noc(CN2Cc3ccccc3CC2c2nnc(C)o2)n1 (stereo not given) | 20.2% |
| O=c1[nH]c2nc(NCC3CCCO3)ncc2c(=O)n1-c1ccc(F)cc1 (stereo not given) | 88.8% |
| CSCC(=O)N1CCCC(CCC(=O)N(C)CCc2ccccn2)C1 (stereo not given) | 29.2% |
| O=C(NCc1ccco1)[C@H]1C[C@H]2OCC[C@H]2N(C(=O)c2ccncc2)C1 | -15.5% |
| COCC1CN(S(=O)(=O)Cc2ccccc2)Cc2c1cnn2C (stereo not given) | 54.1% |
| Cc1ccc(C(=O)N2CCC(c3noc(-c4cccnc4)n3)CC2)cn1 | 42.6% |
| COc1cccc(C=CCCN2CCC(C(=O)N3CCCC3)CC2)c1 | -16.1% |
| O=C(NCC1CC1)[C@H]1CN(Cc2nccs2)C[C@H]2OCC[C@@H]12 | 17.7% |
| O=C(O)CSc1nnc(-c2ccn[nH]2)n1-c1ccccc1C(F)(F)F | 27.4% |
| CO[C@@]1(C)C[C@@H](O)C12CCN(C(=O)CCn1c(C)cccc1=O)CC2 | 46.4% |
| CS(=O)(=O)CCCSc1cccc(C#N)c1 | -9.08% |

| Structure (SMILES) | INHIBITION |
| --- | --- |
| O=C(CCc1cc2n(n1)CCCNC2)N1CCC(N2CCOC2=O)CC1 | -39.2% |
| CC(C)NC(=O)N1CCN(CCn2cccn2)c2ncccc2C1 | 5.89% |
| CCN(CC)c1nc(O)cc(C(C)n2ncc3ccccc3c2=O)n1 (stereo not given) | 0.45% |
| COC(=O)C(C)NCc1ccc2[nH]c(C)c(C)c2c1 (stereo not given) | 46.4% |
| CCOc1ccccc1Oc1ccc(CN)cn1 | 60.3% |
| CCCNCc1ccc(OCc2ccc3c(c2)OCCO3)cc1 | 25.1% |
| CC(=O)N1CCO[C@@H]2CN(C(=O)c3ccccc3)CC[C@@H]2C1 | 12.1% |
| CCS(=O)(=O)N1CCO[C@H]2[C@H](OCCCn3cccn3)CC[C@@H]21 | -0.182% |
| COc1ccccc1NC(=O)Cc1c(C)nc2c(c1C)c(=O)[nH]n2C | -16.5% |
| CN(Cc1ccccc1)CC(C)(C)NC(=O)c1ccon1 | 38.7% |
| CC(C)C(=O)N1CCCC([C@@H]2C[C@H](C(F)F)n3ncnc3N2)C1 (stereo not given in full) | 5.295% |
| CC(CNCc1ccc(Cl)cc1)Oc1ccccn1 (stereo not given) | 11.4% |
| O=C1CCCCCN1CCc1nc(-c2cccnn2)no1 | 9.04% |
| CC(C)N1CC2(CCCN(c3ccnc4ccccc34)C2)CCC1=O (stereo not given) | 65.1% |
| O=C(NCc1cccnc1)N1CCc2ncnc(NC3CC3)c2CC1 | 4.98% |
| Cc1cnccc1CN(C)C(=O)c1cccc(CCC(C)(C)O)c1 | -2.39% |
| CC(C)c1nc(C2CCCN(C(=O)Cn3ccccc3=O)C2)no1 (stereo not given) | -7.31% |
| Cc1[nH]ncc1CCCNC(=O)N1CCCC(c2nncn2C)C1 (stereo not given) | -29.8% |
| Cc1ncsc1CN1C[C@@H]2COC[C@]2(C(=O)NCC2CC2)C1 | 39.2% |
| Cn1cc(CCC(=O)NCc2ccccc2OC(C)(C)C)cn1 | -1.3% |
| Cc1cccc(OCc2ccc(C(=O)N3N=CCC3(O)C(F)(F)F)o2)c1 (stereo not given) | 69.2% |
| COC(=O)CCN(CC1CCOC1)C1CC1 (stereo not given) | 43.9% |
| O=C(Nc1cccc(CN2CCOC2=O)c1)N1CCOCC1 | 5.14% |
| CN1CCC(N(CCc2ccccc2)C(=O)c2cc[nH]c2)CC1 | 32.8% |
| OCCn1cc(CN2CCN(CCOCC(F)(F)F)CC2)cn1 | 54.9% |
| CC(C)n1nc(CN(C)C)c2c1CN(C(=O)CC1CC1)CC2 | 61.5% |
| c1nnc(Nc2cncc(C3CCCN3CC3CC3)n2)s1 (stereo not given) | 11.8% |
